Screens as filed in PubChem BioAssay.
Rows were chosen to be rich in hits. Some 21% of all compounds tested hit in one or more screens of this group.
TDP1 cell noCPT – qHTS for Inhibitors of human tyrosyl-DNA phosphodiesterase 1 (TDP1): qHTS in cells in absence of CPT. Potency, µM (titrated, usually from 46.2 µM), for the others: top-dose activity change, negative = growth inhibition, actives largely listed as inhibitors. 15% of 420,000 active. DT40 Tdp1-/- hTDP1 cells, no CPT, ATP luminescence, 48 h; further: potency means the concentration at half of the fitted maximal effect; nearly all actives have a fitted effect of over 55% in size
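Camptothecin absent (DMSO only). Human TDP1-complemented DT40 knockout cells, 400 cells/well, 37 °C for minimum 48 hr; ATP measured via CellTiter-Glo, 30 min dark incubation, luminescence.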
RORg inh – inhibitors of mouse ROR gamma transcriptional activity; P51450; Drosophila S2 Gal4-RORgamma UAS-luciferase reporter, 20 h; Potency, µM (series often up to 53.6 µM), without a hit: top-dose activity change, negative = inhibition, hits mostly inhibitors; 5.4% of 310,000 active; further: potency means the concentration at half of the fitted maximal effect; nearly all actives have a fitted effect of over 60% in size
Target sequence (P51450 whole entry, looked up, the tested form may be a part): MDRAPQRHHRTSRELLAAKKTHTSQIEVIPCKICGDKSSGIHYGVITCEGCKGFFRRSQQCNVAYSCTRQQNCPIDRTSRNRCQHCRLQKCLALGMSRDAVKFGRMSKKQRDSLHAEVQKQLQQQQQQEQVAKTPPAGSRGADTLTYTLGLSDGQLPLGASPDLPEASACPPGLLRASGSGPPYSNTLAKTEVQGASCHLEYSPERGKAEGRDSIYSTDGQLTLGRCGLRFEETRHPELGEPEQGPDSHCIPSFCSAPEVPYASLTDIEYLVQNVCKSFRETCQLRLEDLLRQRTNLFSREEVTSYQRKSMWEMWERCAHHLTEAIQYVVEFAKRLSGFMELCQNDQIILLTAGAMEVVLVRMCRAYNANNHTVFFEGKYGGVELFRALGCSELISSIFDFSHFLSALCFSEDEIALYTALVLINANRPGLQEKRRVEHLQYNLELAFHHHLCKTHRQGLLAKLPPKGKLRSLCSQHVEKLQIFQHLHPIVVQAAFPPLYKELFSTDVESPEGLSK
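ROR gamma transcriptional activity was tracked as Gal4-UAS luciferase output in stably transfected Drosophila Schneider cells, with compound added 1 hr before 700 uM copper sulfate induction and a 20 hr ambient-temperature incubation.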
IL-1B inflam inh – inflammasome signaling inhibition, IL-1 beta readout; activity change, % at 57.5 µM; THP-1 LPS/ATP IL-1B secretion, AlphaLISA, 16 h; hits give low values; 4.7% of 360,000 active; AID 743279; in the data active means activity change below about -50%; inconclusive means mostly about -30% to -49%
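THP-1 cells pretreated 1 hr with compounds (up to 57.5 uM final), then stimulated with LPS (250 ng/mL final) plus ATP (1.25 mM final); secreted IL-1B measured by AlphaLISA after 16 hr, decreased signal indicating inhibition.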
VP16 counter – inhibits Gal4-VP16 luciferase reporter, ROR gamma counter-screen | Drosophila S2 Gal4-VP16 UAS-luciferase, luminescence, 20 h | Potency, µM (highest dose often 53.6 µM), without a hit: at the top dose activity, negative = inhibition, usual class: inhibitors | 3.5% of 310,000 active | AID 2546;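 further: Gal4-VP16 expression switched on by copper sulfate through the metallothionein promoter; potency means the concentration at half of the fitted maximal effect; nearly all actives have a fitted effect of over 50% in size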
TDP1 cell CPT – DT40-hTDP1 cell growth loss with CPT | chicken DT40 Tdp1-/-;hTDP1 cells + 20 nM CPT, ATP luminescence, 48 h | Potency, µM (top dose mostly 46.2 µM), for the others: top-dose activity change, negative = growth inhibition, most hits filed as inhibitors | 12% of 420,000 active | AID 686979; further: potency means the concentration at half of the fitted maximal effect; nearly all actives have a fitted effect of over 55% in size
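Cell growth measured by CellTiter-Glo luminescence after a minimum 48 h, 37 C compound exposure with 20 nM CPT in Tdp1-knockout DT40 cells stably expressing hTDP1, seeded 400/well; qHTS titration format.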
ELG1 repair inh – inhibitors of ELG1-dependent DNA repair in HEK293T cells; HEK293T ELG1-luciferase reporter, luminescence, 16 h; DNA damage induced by 5-fluorouridine; Potency, µM (highest dose often 46.1 µM), for inactives: top-dose activity change, negative = inhibition, most hits filed as inhibitors; 2.3% of 330,000 active; AID 504467; further: potency means the concentration at half of the fitted maximal effect; nearly all actives have a fitted effect of over 55% in size
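HEK293T cells expressing luciferase-tagged ELG1 (2,000/well) received 5-Fluorouridine plus compound or DMSO for 16 hr at 37 °C. Luciferase was read by ONE-Glo luminescence after 30 min at room temperature.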
* hit, by the source's call; ? = inconclusive; · = no result given; [ ] = another dose, or the depositor's remark. Unless noted, the call rests on the fitted dose curve; in most records, active means well fitted curve in the direction sought with a large enough effect; inconclusive means small, poorly fitted or top-dose-only effect, or another doubt; inactive means no such curve, though single readings can be large; an effect the other way counts as inactive or inconclusive. On the % scale 0 is the no-effect control and ±100 the full control effect.

SMILES | TDP1 cell noCPT | RORg inh | IL-1B inflam inh | VP16 counter | TDP1 cell CPT | ELG1 repair inh
COc1ccc(OC)c(NC(=O)C2CCCN2C(=O)C2CCC(C)CC2)c1 (stereo not drawn) | 13µM* | 2.4% | 55.1 | 6.7% | ? | ?
C#CCOCCOCCOCCNc1nc(N2CCN(C(=O)CCCCCCCCCCNC(=O)[C@@H](CCSC)n3cc(CCO)nn3)CC2)nc(N2CCN(C(=O)CCCCCCCCCCNC(=O)[C@@H]([C@H](C)O)n3cc(C)nn3)CC2)n1 | 9.2µM* | · | ? | · | 6.51µM* | ?
CC(=O)Nc1ccc(-c2csc(NC(=O)CCNC(=O)c3ccco3)n2)cc1 | ? | · | -16.7 | · | -25.8% | ?
O=C1CC(c2cccs2)c2cc3c(cc2N1)OCCO3 (stereo not drawn) | 20.6µM* | -28.7% | 7.0 | 7.3% | ? | -5.9%
CCn1c2ccc(C)cc2c2nnc(SCCN3CCOCC3)nc21 | 20.6µM* | -27.3% | -64.2* | -5.1% | ? | -16.1%
COC(=O)[C@]1(Cc2ccccc2)N[C@H](CN(C)C(=O)COc2ccccc2)[C@@H]2C(=O)N(Cc3ccccc3)C(=O)[C@@H]21 | ? | · | -0.2 | · | 20.6µM* | -0.2%
CCS(=O)(=O)N1CCN(c2ccc(C(=O)N3CCOCC3)cc2[N+](=O)[O-])CC1 | 3.8% | 2.0% | 0.0 | 9.5% | 0.9% | -2.2%
Cc1ccc(S(=O)(=O)Nc2nc3ccccc3nc2NCc2ccc3c(c2)OCO3)cc1C | ? | 1.7% | -1.2 | 0.3% | -15.0% | 0.3%
Cc1ccc(-c2nc3sc(CCNC(=O)c4ccco4)c(C)n3n2)cc1 | 18.4µM* | · | · | · | ? | ·
CC1CCN(C(=O)Cn2c(-c3cccs3)cc3cc(Cl)ccc32)CC1 | ? | · | · | · | 16.4µM* | ·
CCCCCCCC/C=C\C/C=C\C/C=C\CCCC(=O)NCCO | -12.7%[4.12 µM] | -17.5% | · | 2.2% | -8.4%[4.12 µM] | ·
COc1ccc(N2CCN(CCCNC(=O)c3ccc4nc(Cc5ccccc5)oc4c3)CC2)cc1 | 6.51µM* | · | · | · | 6.51µM* | ·
COC(=O)[C@H](C)N(Cc1ccc(Cl)c(Cl)c1)S(=O)(=O)CCNC1CCCC1 | 20.6µM* | · | ? | · | ? | 12.4%
COc1ccccc1NC(=O)N1CCN(Cc2ccc3c(c2)OCO3)CC1 | -2.6% | 0.0% | -14.9 | -1.2% | -29.8% | -2.3%
O=C(NCc1ccco1)c1c2c(nc3ccccc13)CCC2 | 20.6µM* | -32.6% | -2.0 | 0.6% | 14.6µM* | -5.2%
COc1cc(/C=C/C(=O)OCC(=O)N2CCc3ccccc32)cc(OC)c1OC | ? | · | -1.6 | · | ? | ·
CCc1nc2ccc(C(=O)N(C)CCCN(C)C)cn2c1N(C=O)CCC(C)C | -8.7% | · | 16.8 | · | -15.7% | ·
CC(C)Oc1ccc(C(=O)NC2CCCCC2)cc1 | ? | ? | -6.2 | 8.8% | -8.3% | ?
CCOC(=O)c1ccc(NCCOC)c([N+](=O)[O-])c1 | -4.8% | 22.2% | 3.5 | 3.7% | -8.3% | ?
COc1cc(OC)cc(C(=O)Nc2ccc3nc4n(c(=O)c3c2)CCCC4)c1 | ? | -29.5% | -1.0 | -15.2% | -16.9% | ?
O=C(NCc1nnc(SCC(=O)N2CCOCC2)o1)c1ccccc1 | 2.4% | · | -16.0 | · | -25.7% | ·
Cc1c(NC(=O)c2nn(C(C)C)c(=O)c3ccccc23)c(=O)n(-c2ccccc2)n1C | -13.4% | · | -3.5 | · | -19.2% | ·
CCN1C(=O)[C@@H]2[C@@H](c3ccc(SC4CCCCC4)cc3)N3CCC[C@@]3(C(=O)OC)[C@@H]2C1=O | 20.6µM* | · | -1.8 | · | ? | 11.2%
O=c1c(-c2nc3ccccc3o2)c2oc3ccccc3n2c2ccccc12 | · | -7.6% | · | 0.5% | · | 5.17µM*
COc1ccc(CN(Cc2ccccc2)C(=O)c2cccc(C#N)c2)cc1COc1ccc(NC(C)=O)cc1 | 14.1µM* | · | · | · | 8.91µM* | ·
CC1=C(C(=O)Nc2ccccc2)C(c2ccncc2)n2nc(SCc3ccccc3F)nc2N1 (stereo not drawn) | 1.6% | · | · | · | -15.4% | ·
COC(=O)[C@@]1(C)[C@H]2C(=O)N(C)C(=O)[C@H]2[C@H]2CN(C)C(=NC3CCCCC3)N21 | 4.0% | · | 3.1 | · | -8.6% | 10.3%
Cc1ccccc1Cn1c(C)c(C(=O)NCC(C)C)sc1=O | ? | · | -8.4 | · | ? | ·
